Measured values reported in the supplement of paper PMC10849652.
Targets with a hit are over-represented here; the source holds about 7,900 in all. About 0.6% of all pairs of compound and target were hits.

Assays:
Assay in all cases: log2 fold change, soluble protein after heating vs DMSO (PISA); higher = thermal stabilisation; K562 cells, 10 uM, 30 min; active = over 0.2 and 3.5 SD of the protein, either way, in both replicates (recomputed)
[1] = compound: COC1=CC=C(C=C1)CN2C=CC3=C2C=C(C=C3)C(=O)NO
Outline: (§1)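 Aliquots of K562 cells (2×10^6 cells/mL) treated with 10 μM compound for 30 min were heated for 3 min over 48°C-58°C. After pooling and extraction in PBS with 0.5% NP-40 at 4°C, soluble protein from a 21,000xg, 90 min spin was quantified by TMTpro 16plex LC-MS/MS with channel sums equalised. Thermal stability is expressed against control samples, from duplicates, as a log2 fold change.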

[2] = compound: CON(C)C(=O)N1N=C(c2cc(F)ccc2F)S[C@@]1(CCCN)c1ccccc1 [filanesib]
Outline: as §1

[3] = compound: CO[C@H]1C[C@@H]2CC[C@@H](C)[C@@](O)(O2)C(=O)C(=O)N2CCCC[C@H]2C(=O)O[C@H]([C@H](C)C[C@@H]2CC[C@H](n3cnnn3)[C@H](OC)C2)CC(=O)[C@H](C)/C=C(\C)[C@@H](O)[C@@H](OC)C(=O)[C@H](C)C[C@H](C)/C=C/C=C/C=C/1C [zotarolimus]
Outline: as §1

[4] = compound: COc1cc(C(=O)O)ccc1NC(=O)[C@@H]1N[C@@H](CC(C)(C)C)[C@](C#N)(c2ccc(Cl)cc2F)[C@H]1c1cccc(Cl)c1F [idasanutlin]
Outline: as §1

[5] = compound: COc1cc(Nc2ncc3c(n2)-c2ccc(Cl)cc2C(c2c(F)cccc2OC)=NC3)ccc1C(=O)O [alisertib]
Outline: as §1

[6] = compound: COc1cc2nc(-c3cc(F)ccc3O)nc(N[C@@H]3CNC[C@H]3C(C)(C)O)c2cc1OC
Outline: as §1

[7] = compound: COc1cc2ncnc(Nc3ccc(F)c(Cl)c3)c2cc1OCCCN1CCOCC1 [gefitinib]
Outline: as §1

[8] = compound: COc1cccc2cc(-c3nc([C@H]4CC[C@H](C(=O)O)CC4)n4ncnc(N)c34)[nH]c12
Outline: as §1

[9] = compound: CS(=O)(=O)CCNCc1ccc(-c2ccc3ncnc(Nc4ccc(OCc5cccc(F)c5)c(Cl)c4)c3c2)o1 [lapatinib]
Outline: as §1

[10] = compound: CS(=O)(=O)N1CCN(Cc2cc3nc(-c4cccc5[nH]ncc45)nc(N4CCOCC4)c3s2)CC1 [pictilisib]
Outline: as §1

[11] = compound: CS(=O)(=O)c1ccc(-c2cnc(N)c(C(=O)Nc3ccccc3)n2)cc1
Outline: as §1

[12] = compound: C[C@@H](Oc1cc(-c2cnn(C3CCNCC3)c2)cnc1N)c1c(Cl)ccc(F)c1Cl [crizotinib]
Outline: as §1

[13] = compound: C[C@@H]1COCCN1C2=NC(=NC(=C2)C3(CC3)S(=O)(=O)C)C4=C5C=CNC5=CC=C4
Outline: as §1

[14] = compound: C[C@H](C1=CC=C(C=C1)C(=O)NC2=C3C=CNC3=NC=C2)N
Outline: as §1

[15] = compound: C[C@H](Nc1ncnc2nc[nH]c12)c1cc2cccc(Cl)c2c(=O)n1-c1ccccc1 [duvelisib]
Outline: as §1

[16] = compound: Cc1cc(Nc2cc(CN3CCOCC3)c3nc(C)c(Cc4ccc(Cl)cc4F)n3n2)n[nH]1 [gandotinib]
Outline: as §1

[17] = compound: Cc1cc(Nc2cc(N3CCN(C)CC3)nc(Sc3ccc(NC(=O)C4CC4)cc3)n2)n[nH]1 [tozasertib]
Outline: as §1

[18] = compound: Cc1cc(SCc2sc(-c3ccc(C(F)(F)F)cc3)nc2C)ccc1OCC(=O)O
Outline: as §1

[19] = compound: Cc1ccc(-n2nc(C(C)(C)C)cc2NC(=O)Nc2ccc(OCCN3CCOCC3)c3ccccc23)cc1 [doramapimod]
Outline: as §1

[20] = compound: Cc1ccc(C(=O)N(CCCN)[C@@H](c2nc3cc(Cl)ccc3c(=O)n2Cc2ccccc2)C(C)C)cc1 [ispinesib]
Outline: as §1

Measured: log2 fold change

WDR4 (UniProt P57081)
UniProt P57081, sequence (P57081 whole entry, looked up): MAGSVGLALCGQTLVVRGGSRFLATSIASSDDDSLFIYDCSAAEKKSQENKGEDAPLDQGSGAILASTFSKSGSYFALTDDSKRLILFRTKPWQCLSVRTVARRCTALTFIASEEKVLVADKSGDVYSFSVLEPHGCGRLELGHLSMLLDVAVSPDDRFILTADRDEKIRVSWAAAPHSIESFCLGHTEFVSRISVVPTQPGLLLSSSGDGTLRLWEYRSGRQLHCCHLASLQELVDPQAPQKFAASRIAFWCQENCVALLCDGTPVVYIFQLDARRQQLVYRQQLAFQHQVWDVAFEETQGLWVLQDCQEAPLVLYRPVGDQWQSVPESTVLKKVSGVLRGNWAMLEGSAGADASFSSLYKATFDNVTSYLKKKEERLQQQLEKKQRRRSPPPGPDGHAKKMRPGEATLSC
inactive: [1] 0.017 | [2] -0.022 | [3] 0.004 | [4] -0.096 | [5] -0.059 | [6] -0.058 | [7] -0.01 | [8] 0.049 | [9] 0.206 | [10] 0.131 | [11] 0.085 | [12] -0.038 | [13] -0.024 | [14] -0.121 | [15] 0.014 | [16] 0.049 | [17] -0.007 | [18] 0.017 | [19] 0.023 | [20] 0.075

WDR41 (UniProt Q9HAD4)
UniProt Q9HAD4, sequence (Q9HAD4 whole entry, looked up): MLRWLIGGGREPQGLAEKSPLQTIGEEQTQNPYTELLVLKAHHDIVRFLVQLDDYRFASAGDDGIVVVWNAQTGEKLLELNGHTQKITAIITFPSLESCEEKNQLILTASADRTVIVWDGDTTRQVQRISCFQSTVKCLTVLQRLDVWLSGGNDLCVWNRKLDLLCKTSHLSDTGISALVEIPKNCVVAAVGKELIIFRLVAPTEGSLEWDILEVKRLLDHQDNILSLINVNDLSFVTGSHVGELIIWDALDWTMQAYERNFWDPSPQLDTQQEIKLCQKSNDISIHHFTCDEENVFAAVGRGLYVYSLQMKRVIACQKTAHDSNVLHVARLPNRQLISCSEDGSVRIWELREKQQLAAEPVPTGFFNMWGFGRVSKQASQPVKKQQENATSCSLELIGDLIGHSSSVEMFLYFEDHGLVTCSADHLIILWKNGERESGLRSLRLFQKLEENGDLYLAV
inactive: [1] 0.025 | [2] -0.154 | [3] -0.007 | [4] -0.031 | [5] -0.072 | [6] -0.254 | [7] -0.002 | [8] 0.014 | [9] 0.049 | [10] -0.056 | [11] 0.01 | [12] -0.093 | [13] -0.064 | [14] -0.064 | [15] 0.013 | [16] -0.035 | [17] -0.002 | [18] -0.02 | [19] -0.042 | [20] -0.172

WBP4 (UniProt O75554)
UniProt O75554, sequence (O75554 whole entry, looked up): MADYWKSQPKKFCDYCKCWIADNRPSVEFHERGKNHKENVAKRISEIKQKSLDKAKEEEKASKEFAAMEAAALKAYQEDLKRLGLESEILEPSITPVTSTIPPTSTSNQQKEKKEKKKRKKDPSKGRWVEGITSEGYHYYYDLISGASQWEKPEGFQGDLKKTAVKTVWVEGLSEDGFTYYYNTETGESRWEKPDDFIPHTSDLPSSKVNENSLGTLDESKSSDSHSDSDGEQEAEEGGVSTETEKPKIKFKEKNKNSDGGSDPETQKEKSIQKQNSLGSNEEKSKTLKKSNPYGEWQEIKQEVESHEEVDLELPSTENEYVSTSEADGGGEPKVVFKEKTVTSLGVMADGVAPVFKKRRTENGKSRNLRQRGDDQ
inactive: [1] 0.001 | [2] -0.082 | [3] -0.025 | [4] 0.022 | [5] -0.042 | [6] -0.009 | [7] 0.014 | [8] -0.003 | [9] 0.05 | [10] -0.139 | [11] -0.032 | [12] 0.059 | [13] 0.004 | [14] -0.015 | [15] 0.011 | [16] -0.022 | [17] -0.016 | [18] 0.01 | [19] 0.018 | [20] -0.044

VPS13B (UniProt Q7Z7G8)
inactive: [1] 0.019 | [2] -0.11 | [3] -0.007 | [4] 0.025 | [5] 0.07 | [6] -0.111 | [7] 0.019 | [8] 0.07 | [9] -0.018 | [10] 0.057 | [11] 0.023 | [12] 0.015 | [13] 0.045 | [14] -0.033 | [15] -0.064 | [16] -0.062 | [17] -0.01 | [18] 0.015 | [19] 0.028 | [20] -0.134

USO1 isoform 2 (UniProt O60763)
inactive: [1] 0.009 | [2] -0.054 | [3] 0.034 | [4] -0.054 | [5] -0.037 | [6] -0.031 | [7] 0.003 | [8] 0.01 | [9] 0.016 | [10] 0.014 | [11] 0.001 | [12] -0.031 | [13] 0.05 | [14] -0.068 | [15] -0.023 | [16] -0.062 | [17] 0.029 | [18] 0.052 | [19] -0.019 | [20] 0.012

TOE1 (UniProt Q96GM8)
inactive: [1] -0.06 | [2] 0.246 | [3] 0.023 | [4] 0.032 | [5] -0.075 | [6] 0.039 | [7] 0.014 | [8] -0.162 | [9] 0.076 | [10] -0.054 | [11] 0.013 | [12] 0 | [13] -0.221 | [14] 0.211 | [15] -0.01 | [16] 0.219 | [17] 0.041 | [18] 0.066 | [19] 0.065 | [20] -0.021

UBE3D (UniProt Q7Z6J8)
UniProt Q7Z6J8, sequence (Q7Z6J8 whole entry, looked up): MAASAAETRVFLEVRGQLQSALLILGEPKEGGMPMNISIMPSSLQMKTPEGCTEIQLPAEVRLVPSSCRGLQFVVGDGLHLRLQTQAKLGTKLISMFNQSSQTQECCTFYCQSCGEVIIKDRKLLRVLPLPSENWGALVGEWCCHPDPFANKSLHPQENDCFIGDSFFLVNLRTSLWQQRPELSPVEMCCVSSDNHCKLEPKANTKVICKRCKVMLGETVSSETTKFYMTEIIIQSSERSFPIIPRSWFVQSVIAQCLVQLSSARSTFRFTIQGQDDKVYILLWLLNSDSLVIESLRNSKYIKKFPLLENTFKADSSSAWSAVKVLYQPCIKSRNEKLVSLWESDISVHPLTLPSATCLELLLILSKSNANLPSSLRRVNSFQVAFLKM
inactive: [1] -0.005 | [2] 0.08 | [3] -0.033 | [4] -0.009 | [5] -0.088 | [6] -0.022 | [7] 0.035 | [8] 0.009 | [9] -0.069 | [10] 0.139 | [11] 0.002 | [12] 0.053 | [13] 0.128 | [14] -0.067 | [15] 0.016 | [16] -0.147 | [17] 0.076 | [18] -0.052 | [19] -0.01 | [20] -0.024

UTP14A (UniProt Q9BVJ6)
UniProt Q9BVJ6, sequence (Q9BVJ6 whole entry, looked up): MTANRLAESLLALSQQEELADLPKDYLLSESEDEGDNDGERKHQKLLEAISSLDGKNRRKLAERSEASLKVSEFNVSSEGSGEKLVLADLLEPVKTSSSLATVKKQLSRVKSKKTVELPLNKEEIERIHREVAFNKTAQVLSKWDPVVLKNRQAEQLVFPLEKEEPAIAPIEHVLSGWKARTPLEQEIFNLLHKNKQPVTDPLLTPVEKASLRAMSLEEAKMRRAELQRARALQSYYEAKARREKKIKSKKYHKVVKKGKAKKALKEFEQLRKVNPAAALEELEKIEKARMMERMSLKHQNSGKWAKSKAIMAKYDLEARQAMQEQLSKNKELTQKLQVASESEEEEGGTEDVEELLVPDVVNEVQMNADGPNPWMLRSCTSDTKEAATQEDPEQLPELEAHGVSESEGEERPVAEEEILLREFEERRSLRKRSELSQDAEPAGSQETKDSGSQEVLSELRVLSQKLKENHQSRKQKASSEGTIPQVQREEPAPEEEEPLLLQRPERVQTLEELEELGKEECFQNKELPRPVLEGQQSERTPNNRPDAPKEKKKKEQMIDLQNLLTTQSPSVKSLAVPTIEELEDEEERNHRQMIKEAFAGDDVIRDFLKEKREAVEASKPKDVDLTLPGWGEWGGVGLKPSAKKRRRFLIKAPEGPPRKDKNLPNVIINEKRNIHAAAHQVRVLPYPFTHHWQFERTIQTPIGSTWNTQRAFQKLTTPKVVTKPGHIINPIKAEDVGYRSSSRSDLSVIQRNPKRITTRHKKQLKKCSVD
inactive: [1] -0.114 | [2] 0.336 | [3] -0.022 | [4] 0.161 | [5] -0.077 | [6] -0.111 | [7] -0.062 | [8] -0.138 | [9] 0.156 | [10] -0.174 | [11] -0.059 | [12] -0.035 | [13] -0.382 | [14] 0.274 | [15] -0.128 | [16] 0.151 | [17] 0.05 | [18] 0.065 | [19] 0.172 | [20] -0.171

VPS51 (UniProt Q9UID3)
UniProt Q9UID3, sequence (Q9UID3 whole entry, looked up): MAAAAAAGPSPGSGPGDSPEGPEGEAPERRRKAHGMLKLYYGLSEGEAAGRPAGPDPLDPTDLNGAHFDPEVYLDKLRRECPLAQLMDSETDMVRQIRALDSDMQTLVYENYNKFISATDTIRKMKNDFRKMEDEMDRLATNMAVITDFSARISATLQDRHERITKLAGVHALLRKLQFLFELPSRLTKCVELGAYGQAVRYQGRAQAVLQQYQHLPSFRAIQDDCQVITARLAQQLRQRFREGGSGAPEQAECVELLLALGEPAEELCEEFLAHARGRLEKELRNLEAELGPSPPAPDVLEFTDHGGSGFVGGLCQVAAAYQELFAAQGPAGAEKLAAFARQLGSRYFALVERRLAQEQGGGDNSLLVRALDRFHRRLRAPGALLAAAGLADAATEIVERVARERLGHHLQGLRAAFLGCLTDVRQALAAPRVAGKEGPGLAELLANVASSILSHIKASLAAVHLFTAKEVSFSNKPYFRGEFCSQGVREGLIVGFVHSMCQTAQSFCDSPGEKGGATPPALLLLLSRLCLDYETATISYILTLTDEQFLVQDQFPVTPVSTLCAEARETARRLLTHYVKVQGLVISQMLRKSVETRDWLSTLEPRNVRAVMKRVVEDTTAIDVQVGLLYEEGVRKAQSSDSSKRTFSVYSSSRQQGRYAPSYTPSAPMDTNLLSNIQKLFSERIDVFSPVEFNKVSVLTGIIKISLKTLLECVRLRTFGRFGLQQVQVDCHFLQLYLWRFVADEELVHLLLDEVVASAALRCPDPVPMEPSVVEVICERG
inactive: [1] 0.029 | [2] -0.024 | [3] -0.01 | [4] -0.098 | [5] -0.092 | [6] 0.055 | [7] 0.019 | [8] -0.057 | [9] -0.032 | [10] 0.013 | [11] -0.009 | [12] -0.096 | [13] -0.003 | [14] 0.05 | [15] 0.006 | [16] -0.04 | [17] 0.033 | [18] 0.079 | [19] 0.008 | [20] -0.115

VPS28 (UniProt Q9UK41)
UniProt Q9UK41, sequence (Q9UK41 whole entry, looked up): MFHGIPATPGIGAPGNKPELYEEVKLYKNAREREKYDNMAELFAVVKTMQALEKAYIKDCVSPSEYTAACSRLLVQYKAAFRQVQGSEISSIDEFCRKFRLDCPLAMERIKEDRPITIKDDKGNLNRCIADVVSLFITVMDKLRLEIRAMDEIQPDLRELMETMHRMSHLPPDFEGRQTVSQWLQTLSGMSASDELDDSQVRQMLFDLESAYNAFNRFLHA
inactive: [1] -0.17 | [2] -0.061 | [3] 0.008 | [4] -0.076 | [5] 0.07 | [6] 0.038 | [7] 0.027 | [8] 0.033 | [9] 0.023 | [10] 0.059 | [11] 0.01 | [12] 0.051 | [13] 0.063 | [14] -0.091 | [15] 0.044 | [16] -0.055 | [17] 0 | [18] 0.096 | [19] 0.035 | [20] -0.041

TRAM1 (UniProt Q15629)
UniProt Q15629, sequence (Q15629 whole entry, looked up): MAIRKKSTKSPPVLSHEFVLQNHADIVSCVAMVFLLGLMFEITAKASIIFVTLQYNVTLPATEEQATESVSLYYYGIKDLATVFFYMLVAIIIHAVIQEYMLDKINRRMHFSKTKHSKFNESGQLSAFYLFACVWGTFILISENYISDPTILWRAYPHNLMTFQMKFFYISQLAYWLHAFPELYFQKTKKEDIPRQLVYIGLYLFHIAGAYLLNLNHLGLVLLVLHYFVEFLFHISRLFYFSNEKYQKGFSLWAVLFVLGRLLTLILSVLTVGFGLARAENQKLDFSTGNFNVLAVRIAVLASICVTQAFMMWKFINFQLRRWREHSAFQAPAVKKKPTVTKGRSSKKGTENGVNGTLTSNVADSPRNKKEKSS
inactive: [1] -0.188 | [2] -0.218 | [3] -0.103 | [4] -0.119 | [5] -0.067 | [6] 0.24 | [7] -0.066 | [8] 0.005 | [9] -0.092 | [10] -0.163 | [11] 0.075 | [13] 0.017 | [14] 0.014 | [15] -0.003 | [17] -0.124 | [18] 0.09 | [19] -0.119
active: [12] -0.587 | [16] -0.47 | [20] -0.964

TTC38 (UniProt Q5R3I4)
UniProt Q5R3I4, sequence (Q5R3I4 whole entry, looked up): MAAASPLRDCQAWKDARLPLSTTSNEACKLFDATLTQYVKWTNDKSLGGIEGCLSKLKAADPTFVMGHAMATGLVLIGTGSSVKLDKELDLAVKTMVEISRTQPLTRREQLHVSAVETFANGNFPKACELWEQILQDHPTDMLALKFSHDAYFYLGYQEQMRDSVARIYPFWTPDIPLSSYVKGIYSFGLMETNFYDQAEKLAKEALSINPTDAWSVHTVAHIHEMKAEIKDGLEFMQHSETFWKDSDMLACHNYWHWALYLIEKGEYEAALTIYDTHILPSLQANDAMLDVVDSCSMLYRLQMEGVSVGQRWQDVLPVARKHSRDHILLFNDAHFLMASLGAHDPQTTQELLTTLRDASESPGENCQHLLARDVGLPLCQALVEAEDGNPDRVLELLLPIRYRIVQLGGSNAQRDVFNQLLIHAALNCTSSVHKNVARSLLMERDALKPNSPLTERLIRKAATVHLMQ
active: [19] 0.73
inactive: [1] -0.067 | [2] -0.023 | [3] 0.034 | [4] -0.093 | [5] 0.065 | [6] 0.081 | [7] 0.013 | [8] -0.003 | [9] -0.054 | [10] -0.041 | [11] -0.055 | [12] -0.085 | [13] -0.085 | [14] -0.073 | [15] -0.027 | [16] -0.031 | [17] 0 | [18] 0.063 | [20] 0.06

UBA6
inactive: [1] 0.021 | [2] -0.01 | [3] 0.051 | [4] -0.016 | [5] -0.04 | [6] -0.031 | [7] 0.029 | [8] -0.069 | [9] 0.022 | [10] 0.004 | [11] 0.05 | [12] 0.024 | [13] 0.047 | [14] -0.017 | [15] -0.007 | [16] -0.039 | [17] 0.05 | [18] 0.078 | [19] -0.038 | [20] 0.014

WNK1 isoform 7 (UniProt Q9H4A3)
inactive: [1] -0.034 | [2] -0.003 | [3] -0.006 | [4] -0.026 | [5] -0.026 | [6] 0.082 | [7] 0 | [8] 0.032 | [9] -0.002 | [10] 0 | [11] 0.022 | [12] -0.061 | [13] -0.027 | [14] 0.03 | [15] -0.016 | [16] -0.032 | [17] 0.001 | [18] -0.018 | [19] 0.001 | [20] -0.044

TRMT2A (UniProt Q8IZ69)
UniProt Q8IZ69, sequence (Q8IZ69 whole entry, looked up): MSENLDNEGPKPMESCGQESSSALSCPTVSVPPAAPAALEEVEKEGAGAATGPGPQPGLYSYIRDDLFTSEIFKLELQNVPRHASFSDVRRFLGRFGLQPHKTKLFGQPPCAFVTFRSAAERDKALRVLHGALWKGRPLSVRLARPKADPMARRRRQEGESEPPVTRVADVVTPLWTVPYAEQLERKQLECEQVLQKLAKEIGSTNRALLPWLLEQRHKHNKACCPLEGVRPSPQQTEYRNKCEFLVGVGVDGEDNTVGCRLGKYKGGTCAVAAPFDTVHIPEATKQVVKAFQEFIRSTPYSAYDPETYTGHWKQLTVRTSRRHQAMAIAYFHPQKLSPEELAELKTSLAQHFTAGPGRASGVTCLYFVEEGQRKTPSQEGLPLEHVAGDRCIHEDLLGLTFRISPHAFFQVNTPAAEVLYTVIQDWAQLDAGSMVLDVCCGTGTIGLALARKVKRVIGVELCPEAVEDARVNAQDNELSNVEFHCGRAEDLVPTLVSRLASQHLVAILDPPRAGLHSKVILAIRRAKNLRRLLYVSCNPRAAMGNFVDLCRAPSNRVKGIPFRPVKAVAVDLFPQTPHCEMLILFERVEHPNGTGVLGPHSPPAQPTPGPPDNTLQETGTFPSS
inactive: [2] 0.061 | [3] 0.016 | [4] 0.04 | [5] -0.051 | [6] -0.158 | [7] -0.006 | [8] -0.071 | [9] 0.016 | [10] -0.096 | [11] -0.034 | [12] -0.016 | [13] -0.072 | [14] 0.152 | [15] -0.041 | [16] 0.019 | [17] 0.063 | [18] 0.045 | [19] 0.07 | [20] -0.122
active: [1] -0.322

TPP1 (UniProt O14773)
active: [12] -0.371
inactive: [1] 0.024 | [2] -0.175 | [3] 0 | [4] -0.008 | [5] 0.168 | [6] -0.072 | [7] -0.039 | [8] 0.087 | [9] -0.026 | [10] 0.011 | [11] 0.025 | [13] 0.022 | [14] -0.026 | [15] 0.056 | [16] 0.049 | [17] -0.009 | [18] -0.016 | [19] 0.008 | [20] -0.189
